Compound activity (PubChem BioAssay)
Most compounds without a hit are left out; they make up all but 21% or so of the library.
CYP2C19 inhib – blockers of cytochrome P450 2C19 activity – biochemical, luminescence, ADME assay, primary screen; inhibition, % at 5 µM; P33261; CYP2C19 Supersomes, luciferin-H EGE luminescence, 30 min; hit rate 21% among 96,000;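 active means CYP2C19 inhibition above a set limit at 5 µM in the primary screen, cut at about 50% in these data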;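 further: plate controls were negative control wells for no effect and 2.5 mM tranylcypromine positive control for full effect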
MRP-1 activ – H69AR viability gain despite doxorubicin, primary screen, MRP-1 activator project, H69AR cells, CellTiter-Glo | viability rescue | viability increase, % at 10 µM | hit rate 0.61% among 140,000 | AID 799, 2007;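 active means viability gain under doxorubicin at or above a set limit, the compound median plus 3 SD, cut at about 4.7% in these data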;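 further: MRP-1 overexpressing cells given doxorubicin 25 µM after compound pretreatment; 18-22 h compound pretreatment then 72 h with doxorubicin before readout; 0% = doxorubicin-only wells and 100% = vehicle-treated cells without doxorubicin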
MRP reversal – reversal of MRP1-mediated doxorubicin resistance, primary screen, H69AR cells, doxorubicin co-treatment. hit rate 0.04% among 85,000. AID 602, 2007. H69AR cells + 2 uM doxorubicin, CellTiter-Glo, 72 h. differential viability (reversal), % at 10 µM;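 active means viability drop by adding the cancer drug above about 55%, with treated viability meeting a 40% cutoff, limit read from the data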;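 further: viability without doxorubicin minus viability with 2 µM doxorubicin for each compound; larger differential means the compound sensitizes cells more to doxorubicin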
CYP2C9 inh – blockers of cytochrome P450 2C9 activity – biochemical, luminescence, ADME assay, primary screen | P11712 | CYP2C9 Supersomes, luciferin-H conversion | hit rate 20% among 96,000 | inhibition, % at 5 µM | AID 777, 2007;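 active means blocking of liver enzyme CYP2C9 beyond about 50% at 5 µM, limit read from the data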
Target sequence (P11712 whole entry, looked up): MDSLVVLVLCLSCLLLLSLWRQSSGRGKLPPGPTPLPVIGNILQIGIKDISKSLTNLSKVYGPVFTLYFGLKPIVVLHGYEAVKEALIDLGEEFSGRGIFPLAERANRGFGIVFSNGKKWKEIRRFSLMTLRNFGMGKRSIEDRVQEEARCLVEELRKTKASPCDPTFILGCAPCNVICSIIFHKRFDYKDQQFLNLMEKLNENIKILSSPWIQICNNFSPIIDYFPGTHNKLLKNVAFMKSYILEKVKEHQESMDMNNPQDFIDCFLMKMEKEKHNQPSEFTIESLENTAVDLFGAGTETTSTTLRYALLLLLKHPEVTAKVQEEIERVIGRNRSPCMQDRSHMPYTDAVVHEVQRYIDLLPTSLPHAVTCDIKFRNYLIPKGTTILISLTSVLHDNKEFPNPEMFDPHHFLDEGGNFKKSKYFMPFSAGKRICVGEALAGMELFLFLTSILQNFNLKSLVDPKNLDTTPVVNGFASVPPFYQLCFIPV
CYP2C9 act – human CYP2C9 activators, primary screen, biochemical, luminescence. Cytochrome P450 2C9 (Homo sapiens), P11712. recombinant CYP2C9, luciferin-H conversion; stronger effect = higher value; factor 1 = untreated enzyme, 0 = blocked. hit rate 1.4% among 96,000. activation factor at 5 µM;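 active means activation factor of 2 or more for CYP2C9 at a 5 µM dose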;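 further: 0 = sulfaphenazole-blocked wells and 1 = vehicle-only wells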
CYP2C19 activ – human CYP2C19 activators, primary screen, biochemical, luminescence; recombinant CYP2C19, luciferin-H EGE luminescence; stronger effect = higher value; 0 = fully inhibited enzyme, 1 = untreated enzyme; activation factor at 5 µM; 96,000 tested, under 10 active; AID 1025, 2008;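 active means activation factor of at least 2 at 5 µM in the primary screen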;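 further: 0 = wells with 2.5 mM tranylcypromine and 1 = vehicle-only wells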
* hit, by the source's call.

`O=C(c1cc(-c2cccs2)nc2ccccc12)N1CCN(S(=O)(=O)c2ccccc2)CC1` gave CYP2C19 inhib 84*, MRP-1 activ -2, MRP reversal 4, CYP2C9 inh 94*, CYP2C9 act 0.1 and CYP2C19 activ 0.2.
For Cc1ccc(CNC(=O)CCCn2c(=O)c3ccccc3n(CC(=O)NC3CCCC3)c2=O)cc1 the results were CYP2C19 inhib 31, MRP-1 activ -1, MRP reversal 8, CYP2C9 inh 75*, CYP2C9 act 0.3 and CYP2C19 activ 0.7.
Screening O=C(COC(=O)c1ccc(NS(=O)(=O)c2ccc3c(c2)OCCO3)cc1)NC1CC1 returned CYP2C19 inhib 15, MRP-1 activ 0, CYP2C9 inh 62*, CYP2C9 act 0.4 and CYP2C19 activ 0.9.
For CCCn1c(C)cc(C(=O)CN2C(=O)c3ccccc3C2=O)c1C the results were MRP reversal 1.
`COc1ccccc1NC(=S)NCCC(c1ccccc1)c1ccccc1` gave MRP-1 activ -4.
For CCOC(=O)C1CCCN(CCC(=O)Nc2ccccc2)C1 (stereo unspecified) the results were CYP2C19 inhib 14, MRP-1 activ 0, MRP reversal -2, CYP2C9 inh 8, CYP2C9 act 0.9 and CYP2C19 activ 0.9.
For CCCCNC(=O)c1onc(CSc2ccccc2C)c1C(=O)O the results were CYP2C19 inhib 0, MRP-1 activ 0, CYP2C9 inh 59*, CYP2C9 act 0.4 and CYP2C19 activ 1.
NC(=O)N/N=C/c1c(F)cccc1F was read as MRP-1 activ -2.
`COc1ccc(COC(=O)c2ccc(N3CCCC3=O)cc2)cc1F` gave CYP2C19 inhib 45, MRP-1 activ 0, MRP reversal -4, CYP2C9 inh 61*, CYP2C9 act 0.4 and CYP2C19 activ 0.5.
Screening Nc1c(S(=O)(=O)c2cccc(Cl)c2)c2nc3ccccc3nc2n1CCN1CCOCC1 returned CYP2C19 inhib 12, MRP-1 activ -1, MRP reversal -9, CYP2C9 inh 25, CYP2C9 act 0.8 and CYP2C19 activ 0.9.
OCCN(Cc1ccccc1)Cc1ccc(F)c(F)c1 was read as CYP2C19 inhib 84*, MRP-1 activ -2, MRP reversal 27, CYP2C9 inh 30, CYP2C9 act 0.7 and CYP2C19 activ 0.2.
CCCCN(C(=O)Cn1nnc2ccccc21)C(C(=O)NCCOC)c1cccs1 (stereo unspecified) was read as MRP-1 activ -4 and MRP reversal 11.
Screening CCOc1ccccc1NC(=O)CCN1CCN(S(=O)(=O)c2ccc(Br)cc2)CC1 returned CYP2C19 inhib 63*, MRP-1 activ -3, MRP reversal 38, CYP2C9 inh 36, CYP2C9 act 0.6 and CYP2C19 activ 0.4.
For CCCOc1ccc(C2C(=O)N(C3CCCCC3)CC(=O)N2C2CC2)cc1OC (stereo unspecified) the results were CYP2C19 inhib 0, MRP-1 activ -3, MRP reversal 8, CYP2C9 inh 35, CYP2C9 act 0.7 and CYP2C19 activ 1.
For COc1ccccc1CNC(=O)c1cccs1 the results were CYP2C19 inhib 45, MRP-1 activ -3, CYP2C9 inh -2, CYP2C9 act 1 and CYP2C19 activ 0.6.
Screening CC(=O)C(=Nc1ccccc1Cl)NNc1ccc(Cl)cc1 returned MRP-1 activ 4 and MRP reversal -4.
Screening CNS(=O)(=O)c1ccc(Cl)nc1 returned MRP-1 activ -1.
For O=C(CN1C(=O)C2CC=CCC2C1=O)OCCN1C(=O)c2ccccc2C1=O (stereo unspecified) the results were CYP2C19 inhib 12, MRP-1 activ -1, MRP reversal 7, CYP2C9 inh 11, CYP2C9 act 0.9 and CYP2C19 activ 0.9.
Screening O=C(c1ccccc1NS(=O)(=O)c1cccs1)N1CCCC1 returned CYP2C19 inhib 8, MRP-1 activ -2, MRP reversal 7, CYP2C9 inh 9, CYP2C9 act 0.9 and CYP2C19 activ 0.9.
`O=C(N/N=C/c1cccc(OCC(=O)N2CCCC2)c1)C(=O)Nc1ccccc1F` gave MRP-1 activ -2.
For Cc1oc(C)c2c(=O)ccc3c(c12)OC(N)=C(C#N)C3c1ccc(F)cc1 (stereo unspecified) the results were CYP2C19 inhib 50*, MRP-1 activ 3, MRP reversal -19, CYP2C9 inh 35, CYP2C9 act 0.7 and CYP2C19 activ 0.5.
Screening O=S(=O)(Nc1cccc(-c2cn3cccnc3n2)c1)c1ccc(F)cc1 returned MRP-1 activ -2.
CCCCN(Cc1ccccc1)S(=O)(=O)c1cc(Br)cc2c1N(C(C)=O)C(C)C2 (stereo unspecified) was read as CYP2C19 inhib 38, MRP-1 activ -1, MRP reversal -16, CYP2C9 inh 95*, CYP2C9 act 0.1 and CYP2C19 activ 0.6.
For CN(C)CCCN1C(=O)C(O)=C(C(=O)c2cccs2)C1c1ccccn1 (stereo unspecified) the results were MRP reversal 6.
For CCOC(=O)c1c(N)sn(-c2ccccc2C)c1=S the results were CYP2C19 inhib 28, MRP-1 activ -1, MRP reversal 6, CYP2C9 inh 62*, CYP2C9 act 0.4 and CYP2C19 activ 0.7.
For COc1cc(/C=C/C(=O)NCCn2c(C)cc3ccccc32)cc(OC)c1OC the results were MRP-1 activ -2.
For Cc1cc(C)cc(NC(=O)CN2CCCN(S(=O)(=O)c3ccc(Br)s3)CC2)c1 the results were CYP2C19 inhib 31, MRP-1 activ -2, MRP reversal -8, CYP2C9 inh -68, CYP2C9 act 1.7 and CYP2C19 activ 0.7.
`Cc1cc(C(c2nnnn2Cc2ccccc2)N2CCOCC2)c(C)n1-c1ccc2c(c1)OCO2` (stereo unspecified) gave CYP2C19 inhib 96*, MRP-1 activ -2, MRP reversal -11, CYP2C9 inh 90*, CYP2C9 act 0.1 and CYP2C19 activ 0.
For Cc1ccc(C)c(N2CCN(C(=O)C3CCCN(S(=O)(=O)c4c(C)noc4C)C3)CC2)c1 (stereo unspecified) the results were CYP2C19 inhib 74*, MRP-1 activ -5, MRP reversal 23, CYP2C9 inh 93*, CYP2C9 act 0.1 and CYP2C19 activ 0.3.
